High-throughput results: PubChem, Broad Institute
Vaccinia inh = Vaccinia orthopox stage-specific inhibition; Vaccinia-infected cells, mCherry/Venus stage reporter fluorescence; stronger effect = lower value; activity change (mCherry), % (test concentration not listed); 89,000 compounds, 0.01% hits; in the data active = activity change below about -37%, passing the limit was not always enough; tested in A549 cells
Of the large screens only hits and unclear results are named; the others gave an inactive call. The full list was thinned out, with hits kept by preference.

COc1cccc(NC(=O)N(C)C[C@H]2Oc3ncc(C4=CCCCC4)cc3C(=O)N([C@H](C)CO)C[C@@H]2C)c1	none
COc1ccccc1-c1ccc2c(c1)O[C@H](CN(C)C(=O)c1cccnc1)[C@@H](C)CN([C@@H](C)CO)S2(=O)=O	none
CN(C)C(=O)c1ccc(-c2ccc3c(c2)[C@H]2[C@H](CCN2Cc2ccc4c(c2)OCO4)[C@H](CO)N3)cc1	none
CO[C@@H]1CN(C)C(=O)c2ccc(NC(=O)c3ccc(F)cc3)cc2OC[C@H](C)N(C(=O)c2ccc(F)cc2)C[C@H]1C	none
COC(=O)[C@H]1[C@H](CO)[C@H]2Cn3c(ccc(-c4ccccc4F)c3=O)[C@H]2N1Cc1ccncc1	none
O=C(C[C@@H]1C=C[C@H](NC(=O)CC2CC2)[C@H](CO)O1)NCc1ccc(-c2ccccc2)cc1	none
C[C@@H]1CCCCO[C@H](CN(C)Cc2ccncc2)[C@@H](C)CN([C@@H](C)CO)C(=O)c2cc(NC(=O)Nc3cccc4ccccc34)ccc2O1	none
CC(C)NC(=O)N(C)C[C@H]1OCCCC[C@@H](C)Oc2ccc(NS(=O)(=O)c3cn(C)cn3)cc2C(=O)N([C@H](C)CO)C[C@H]1C	none
O=C(CCN1CCCCC1)NCC[C@@H]1CC[C@@H](NC(=O)Cc2cccnc2)[C@@H](CO)O1	none
O=C(C[C@H]1CC[C@H](NC(=O)C2CCC2)[C@@H](CO)O1)NC1CCCCC1	none
C[C@H](CO)N1C[C@H](C)[C@H](CN(C)C(=O)Nc2ccc(F)cc2)Oc2ncc(C#C[C@@H](C)O)cc2C1=O	none
C[C@H](CO)N1C[C@H](C)[C@H](CN(C)S(=O)(=O)c2ccc(F)cc2)Oc2ccc(NC(=O)C3CCCCC3)cc2C1=O	none
Cc1noc(C)c1NC(=O)N(C)C[C@H]1Oc2c(NS(=O)(=O)c3c(C)noc3C)cccc2C(=O)N([C@@H](C)CO)C[C@H]1C	none
Cc1ccc(S(=O)(=O)Nc2ccc3c(c2)CC(=O)N([C@@H](C)CO)C[C@H](C)[C@@H](CN(C)Cc2ccc4c(c2)OCO4)O3)cc1	none
C[C@@H]1CCCCO[C@@H](CN(C)Cc2ccc(Cl)c(Cl)c2)[C@@H](C)CN([C@H](C)CO)C(=O)c2cc(NC(=O)NC3CCCCC3)ccc2O1	none
CS(=O)(=O)N1C[C@H](O)COC[C@@H]2O[C@@H](CC(=O)NCc3ccc(-c4ccccc4)cc3)CC[C@H]21	none
C[C@H]1CN([C@@H](C)CO)S(=O)(=O)c2ccc(-c3cccc(F)c3)cc2O[C@@H]1CN(C)C(=O)C1CC1	none
CN(C)C(=O)C[C@@H]1CC[C@H]2[C@H](COc3ccc(NC(=O)C4CCC4)cc3C(=O)N2C)O1	none
CCC(=O)N[C@H]1CC[C@H](CC(=O)NCC2CC2)O[C@H]1CO	none
CCNC(=O)c1cc2c(c(-c3cccc(-c4cccc(F)c4)c3)n1)[C@@H](CCO)N([S@](=O)C(C)(C)C)C2	none
O=C(NCC[C@@H]1CC[C@@H](NS(=O)(=O)c2ccccc2)[C@H](CO)O1)c1ccccc1F	none
C[C@H]1CN([C@@H](C)CO)C(=O)Cc2cc(NS(C)(=O)=O)ccc2O[C@H]1CN(C)C(=O)Nc1cccc2ccccc12	none
CN(C)C(=O)c1ccc(-c2cccc(-c3nc(C(=O)NC4CCCC4)cc4c3[C@@H](CCO)N([S@](=O)C(C)(C)C)C4)c2)cc1	none
CC=Cc1ccc2n(c1=O)C[C@H]1[C@H](CO)[C@@H](C(=O)NCCc3ccccc3)N(C(C)=O)[C@@H]21 (mixture of isomers)	none
CCCNC(=O)c1cc2c(c(-c3cccc(-c4cccc(F)c4)c3)n1)[C@H](CCO)N([S@@](=O)C(C)(C)C)C2	Vaccinia inh -46
O=C(NC[C@@H]1CC[C@@H]2[C@@H](CN2Cc2ccccc2F)O1)C1CC1	none
Cc1noc(C)c1NC(=O)N(C)C[C@@H]1OCCCC[C@@H](C)Oc2ccc(NC(=O)Cc3ccccc3)cc2C(=O)N([C@H](C)CO)C[C@H]1C	none
CCCNC(=O)Nc1ccc2c(c1)OC[C@H](C)N(Cc1ccc(-c3ccccn3)cc1)C[C@@H](C)[C@@H](OC)CN(C)C2=O	none
COc1ccccc1CN1CC[C@@H]2[C@@H](CO)Nc3ccc(-c4ccc(C(=O)N(C)C)cc4)cc3[C@@H]21	Vaccinia inh -39
O=C(N[C@@H]1CC[C@@H](CCNC(=O)c2ccccc2F)O[C@H]1CO)c1ccc2c(c1)OCO2	none
O=C(NCc1ccc(F)cc1)[C@H]1[C@H](CO)[C@H]2Cn3c(cccc3=O)[C@H]2N1CC1CC1	none
CN1C(=O)c2cc(NS(=O)(=O)c3ccccc3Cl)ccc2OC[C@H]2O[C@H](CC(=O)O)CC[C@@H]21	none
C[C@@H]1CN([C@H](C)CO)S(=O)(=O)c2ccc(C#C[C@@H](C)O)cc2O[C@@H]1CN(C)C(=O)C1CCC1	none
C[C@@H]1CN([C@H](C)CO)C(=O)Cc2cc(NC(=O)CCC(F)(F)F)ccc2O[C@H]1CN(C)C(=O)Nc1cccc2ccccc12	none
CC(C)C#Cc1cnc2c(c1)C(=O)N([C@@H](C)CO)C[C@H](C)[C@H](CN(C)C(=O)c1ccccc1F)O2	none
CC(=O)N(C)C[C@@H]1Oc2ncc(C#Cc3cccnc3)cc2C(=O)N([C@@H](C)CO)C[C@@H]1C	none
CO[C@@H]1CN(C)C(=O)c2ccc(NC(=O)c3ccc(F)cc3)cc2OC[C@@H](C)N(C(=O)c2ccc(F)cc2)C[C@@H]1C	none
Cc1cccc(-c2ccc([C@H]3[C@@H](CO)N4C(=O)CN(C(=O)c5cccnc5)C[C@H]34)cc2)c1	none
C[C@@H]1CN([C@@H](C)CO)S(=O)(=O)c2ccc(C#Cc3ccncc3)cc2O[C@H]1CN(C)S(=O)(=O)c1ccc(F)cc1	none
O=C(C[C@@H]1C[C@H]2c3cc(NC(=O)C4CCC4)ccc3O[C@H]2[C@@H](CO)O1)NC1CCCCC1	none
COc1ccc2c3c([nH]c2c1)[C@@H](CO)N(C(=O)c1ccccn1)CC31CN(C(=O)C2CC2)C1	none
CCCN1[C@H](C(=O)OC)[C@@H](CO)[C@@H]2Cn3c(ccc(-c4cccnc4)c3=O)[C@@H]21	none
Cc1noc(C)c1NC(=O)Nc1ccc2c(c1)C(=O)N([C@@H](C)CO)C[C@@H](C)[C@H](CN(C)S(=O)(=O)c1cccs1)O2	none
CN(C)C(=O)c1ccc(-c2ccc3c(c2)[C@H]2[C@H](CCN2C(=O)c2ccccc2)[C@H](CO)N3)cc1	none
CCC(=O)N[C@H]1CC[C@@H](CC(=O)NCc2ccccc2F)O[C@@H]1CO	none
O=C(C[C@H]1CC[C@H](NS(=O)(=O)c2ccc(F)cc2)[C@H](CO)O1)N1CCC(Cc2ccccc2)CC1	none
CCCC(=O)N1CC2(CN(S(C)(=O)=O)C2)c2c([nH]c3cc(OC)ccc23)[C@H]1CO	none
COc1ccc(NC(=O)N[C@H]2CC[C@@H](CCNS(=O)(=O)c3ccccc3F)O[C@@H]2CO)cc1	none
COc1cccc(S(=O)(=O)N[C@@H]2C=C[C@H](CC(=O)NCc3ccccc3)O[C@@H]2CO)c1	none
Cc1noc(C)c1NC(=O)Nc1ccc2c(c1)C(=O)N([C@@H](C)CO)C[C@H](C)[C@H](CN(C)S(=O)(=O)c1ccccc1)OCCCC[C@@H](C)O2	none
O=C(Cc1ccccn1)NCC[C@@H]1CC[C@H](NC(=O)Nc2ccc(Cl)cc2)[C@H](CO)O1	none
O=C(N[C@@H]1CC[C@H](CC(=O)N2CCC(Cc3ccccc3)CC2)O[C@H]1CO)c1cnccn1	none
COc1ccc(NC(=O)Nc2ccc3c(c2)C(=O)N([C@H](C)CO)C[C@H](C)[C@H](CN(C)C(=O)NC(C)C)OCCCC[C@@H](C)O3)cc1	none
COc1ccc2c3c([nH]c2c1)[C@H](CO)N(S(C)(=O)=O)CC31CCN(CC2CCCCC2)CC1	none
